Screening data (PubChem)
The entries come from a sample that favours hits as a whole.
Pf apPOL inh = Pf-apPOL DNA polymerase inhibition; Recombinant Pf-apPOL, molecular beacon fluorescence, 1.5 h; AID 1794808; inhibition, % at 10 µM; 210,000 compounds, 0.25% hits
mHTT CaM bind = mHTT-calmodulin interaction abrogation. AlphaScreen His-mHTT/GST-CaM binding, luminescence. inhibition, % at 15 µM. 190,000 compounds, 3.6% hits;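 also: 0% = both proteins with DMSO and 100% = one protein alone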
Target sequence (P42858 whole entry, looked up, stated change not applied): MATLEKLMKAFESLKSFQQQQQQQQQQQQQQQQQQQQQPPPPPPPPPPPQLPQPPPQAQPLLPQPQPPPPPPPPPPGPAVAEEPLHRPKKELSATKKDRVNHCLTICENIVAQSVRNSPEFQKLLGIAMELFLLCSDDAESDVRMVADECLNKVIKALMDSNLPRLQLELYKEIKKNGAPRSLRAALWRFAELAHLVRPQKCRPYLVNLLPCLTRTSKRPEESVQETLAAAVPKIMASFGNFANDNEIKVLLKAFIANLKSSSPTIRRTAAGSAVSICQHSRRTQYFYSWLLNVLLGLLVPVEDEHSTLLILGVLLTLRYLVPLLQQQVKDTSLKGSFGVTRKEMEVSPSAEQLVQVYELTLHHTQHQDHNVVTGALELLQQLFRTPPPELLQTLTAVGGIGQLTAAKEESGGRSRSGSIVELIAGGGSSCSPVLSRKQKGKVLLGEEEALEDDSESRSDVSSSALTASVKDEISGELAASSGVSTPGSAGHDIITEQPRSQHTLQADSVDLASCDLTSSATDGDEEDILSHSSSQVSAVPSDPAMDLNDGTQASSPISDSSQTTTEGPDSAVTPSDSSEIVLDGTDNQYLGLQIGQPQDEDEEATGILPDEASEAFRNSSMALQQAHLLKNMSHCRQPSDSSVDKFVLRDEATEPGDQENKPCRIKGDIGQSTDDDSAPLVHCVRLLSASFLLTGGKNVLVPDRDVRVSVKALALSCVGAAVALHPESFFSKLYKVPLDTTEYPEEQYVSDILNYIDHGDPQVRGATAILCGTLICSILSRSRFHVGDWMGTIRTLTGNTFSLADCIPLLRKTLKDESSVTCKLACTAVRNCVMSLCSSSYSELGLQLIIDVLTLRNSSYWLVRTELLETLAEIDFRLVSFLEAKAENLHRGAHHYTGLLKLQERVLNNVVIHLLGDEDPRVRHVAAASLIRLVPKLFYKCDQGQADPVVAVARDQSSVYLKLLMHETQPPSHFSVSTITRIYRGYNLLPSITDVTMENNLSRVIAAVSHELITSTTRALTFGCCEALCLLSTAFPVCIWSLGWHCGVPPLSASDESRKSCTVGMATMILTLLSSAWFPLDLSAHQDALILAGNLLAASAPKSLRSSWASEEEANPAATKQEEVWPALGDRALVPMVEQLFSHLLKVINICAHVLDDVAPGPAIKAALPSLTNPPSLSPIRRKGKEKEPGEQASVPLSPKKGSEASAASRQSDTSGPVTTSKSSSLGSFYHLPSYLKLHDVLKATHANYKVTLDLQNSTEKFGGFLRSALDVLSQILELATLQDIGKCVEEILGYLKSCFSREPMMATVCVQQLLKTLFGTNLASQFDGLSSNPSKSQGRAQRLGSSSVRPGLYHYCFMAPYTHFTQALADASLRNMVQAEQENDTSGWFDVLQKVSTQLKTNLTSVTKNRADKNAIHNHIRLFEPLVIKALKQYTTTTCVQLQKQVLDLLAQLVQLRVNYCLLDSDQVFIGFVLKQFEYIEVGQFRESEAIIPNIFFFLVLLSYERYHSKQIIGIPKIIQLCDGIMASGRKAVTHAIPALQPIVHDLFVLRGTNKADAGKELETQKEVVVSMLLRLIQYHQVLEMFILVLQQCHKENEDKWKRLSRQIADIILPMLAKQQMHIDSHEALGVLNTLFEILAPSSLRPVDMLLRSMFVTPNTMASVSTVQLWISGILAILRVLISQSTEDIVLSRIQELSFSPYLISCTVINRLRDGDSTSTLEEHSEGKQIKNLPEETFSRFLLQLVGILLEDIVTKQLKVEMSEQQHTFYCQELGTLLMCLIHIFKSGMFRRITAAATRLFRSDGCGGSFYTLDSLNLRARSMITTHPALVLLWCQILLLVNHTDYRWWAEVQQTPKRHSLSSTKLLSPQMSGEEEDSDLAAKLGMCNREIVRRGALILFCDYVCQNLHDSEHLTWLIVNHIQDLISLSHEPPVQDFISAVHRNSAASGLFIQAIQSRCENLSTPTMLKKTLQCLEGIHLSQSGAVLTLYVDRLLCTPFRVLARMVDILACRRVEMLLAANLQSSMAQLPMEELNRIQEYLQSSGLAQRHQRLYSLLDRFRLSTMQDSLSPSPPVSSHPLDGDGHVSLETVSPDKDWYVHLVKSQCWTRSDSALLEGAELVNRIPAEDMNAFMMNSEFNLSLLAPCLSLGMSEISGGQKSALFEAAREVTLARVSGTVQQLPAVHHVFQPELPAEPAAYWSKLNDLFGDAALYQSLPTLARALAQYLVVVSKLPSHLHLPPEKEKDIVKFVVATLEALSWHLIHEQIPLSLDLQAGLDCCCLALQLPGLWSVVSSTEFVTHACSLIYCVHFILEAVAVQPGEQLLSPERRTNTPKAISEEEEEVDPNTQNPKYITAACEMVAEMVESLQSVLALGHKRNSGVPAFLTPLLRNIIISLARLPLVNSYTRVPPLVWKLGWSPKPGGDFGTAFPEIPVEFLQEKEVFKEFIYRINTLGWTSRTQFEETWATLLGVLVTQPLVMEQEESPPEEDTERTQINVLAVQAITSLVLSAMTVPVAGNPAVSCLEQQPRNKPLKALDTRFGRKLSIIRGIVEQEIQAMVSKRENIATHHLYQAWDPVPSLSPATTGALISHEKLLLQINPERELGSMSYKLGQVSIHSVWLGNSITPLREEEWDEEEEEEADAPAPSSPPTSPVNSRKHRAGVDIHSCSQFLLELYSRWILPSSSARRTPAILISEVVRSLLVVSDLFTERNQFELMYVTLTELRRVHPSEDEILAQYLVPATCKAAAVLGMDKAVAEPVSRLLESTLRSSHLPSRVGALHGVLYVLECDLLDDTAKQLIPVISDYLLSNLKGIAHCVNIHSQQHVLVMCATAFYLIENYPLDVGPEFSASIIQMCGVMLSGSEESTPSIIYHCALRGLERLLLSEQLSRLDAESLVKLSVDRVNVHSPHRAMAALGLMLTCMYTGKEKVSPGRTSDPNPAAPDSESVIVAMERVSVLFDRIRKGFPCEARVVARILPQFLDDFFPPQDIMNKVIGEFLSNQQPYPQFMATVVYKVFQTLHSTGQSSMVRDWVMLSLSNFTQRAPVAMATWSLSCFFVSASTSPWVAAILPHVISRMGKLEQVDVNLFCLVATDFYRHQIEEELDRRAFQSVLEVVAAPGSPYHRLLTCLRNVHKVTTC
Active calls of the source: *. Rule as the data show it: active = inhibition above about 50%; inactive = the rest.

Cc1cc(C)cc(-n2c(CN3CCN(C(=O)NC(C)C)CC3)nc3cccnc32)c1 was read as Pf apPOL inh -1.8 and mHTT CaM bind -7.7.
CC(C)c1ccc(NC(=O)CCS(=O)(=O)c2ccc(Br)s2)cc1 was read as Pf apPOL inh -4.2 and mHTT CaM bind 0.0.
For Cc1cc(C)nc(Nc2ncc(O)n2-c2ccc(Cl)cc2)n1 the results were Pf apPOL inh 51.9* and mHTT CaM bind 2.0.
For CC1(C(=O)NCc2ccc(F)cc2)CCCN(S(=O)(=O)c2ccc3c(c2)CCCC3)C1 (stereo not drawn) the results were Pf apPOL inh -6.5 and mHTT CaM bind 64.9*.
N#Cc1c(NC(=O)c2ccc(Br)cc2F)sc2c1CCC2 was read as Pf apPOL inh -4.9 and mHTT CaM bind -16.9.
For O=C(c1ccc(Cl)cc1)N1CCCC2(CC(c3ccc(Cl)cc3)=CO2)C1 (stereo not drawn) the results were Pf apPOL inh -4.6 and mHTT CaM bind -12.0.
Cc1ccsc1C(=O)Nc1ccc(-n2c(C)nc3ccccc3c2=O)cc1 was read as Pf apPOL inh -5.5 and mHTT CaM bind 17.1.
For COc1ccc(OCC(=O)N2CCc3c(c(C(=O)NCc4cccc(C)c4)nn3C)C2)cc1 the results were Pf apPOL inh -5.8 and mHTT CaM bind 70.5*.
COc1ccc(N2C(=O)C3CCCN3C2c2cccc(Br)c2)cc1 (stereo not drawn) was read as Pf apPOL inh 0.7 and mHTT CaM bind -8.2.
For Cc1ccc(NC(=O)COc2ccccc2C(=O)NC(C)c2ccccc2)cc1[N+](=O)[O-] (stereo not drawn) the results were Pf apPOL inh -1.2 and mHTT CaM bind 25.6.
`O=[N+]([O-])c1ccc(Cl)cc1Sc1nc2ccccc2o1` gave Pf apPOL inh 3.3 and mHTT CaM bind 19.0.
`CCCCc1ccc(C2C(C#N)=C(N)SC(N)=C2C#N)s1` gave Pf apPOL inh -1.1 and mHTT CaM bind 55.2*.
COc1ccc(Cl)cc1NC(=O)c1c(NCc2cccnc2)sc2c1CCC2 was read as Pf apPOL inh -15.9 and mHTT CaM bind 93.0*.
Screening Cn1c(C(=O)N2CCCCC2)cc2c1CCN(Cc1cccc(F)c1)C2 returned Pf apPOL inh -6.0 and mHTT CaM bind 32.7.
CC(=O)N1CCc2cc(-c3ccc(C(=O)N4CCOCC4)cc3)ccc21 was read as Pf apPOL inh -1.8 and mHTT CaM bind 0.8.
For O=C1c2ccccc2C(=O)c2cc(S(=O)(=O)Nc3ccccc3F)ccc21 the results were Pf apPOL inh -2.2 and mHTT CaM bind 26.0.
For CC/C(C)=C1\C(=O)NN(c2ccc(Br)cc2)C1=O the results were Pf apPOL inh -1.2 and mHTT CaM bind 74.0*.
`CCC(=O)Nc1ccc(O)c(-c2nc3cc(C)ccc3o2)c1` gave Pf apPOL inh 53.8* and mHTT CaM bind 5.5.
For NC(CC(=O)OCc1ccccc1)C(=O)OCc1ccccc1 (stereo not drawn) the results were Pf apPOL inh -0.5.
COC(=O)c1n[nH]nc1[N+](=O)[O-] was read as mHTT CaM bind -0.7.
Screening CN(C)C(=O)c1ccc(-c2nnc(NCc3ccccc3)c3ccccc23)cc1 returned Pf apPOL inh -2.2 and mHTT CaM bind 33.2.
For COc1cc(C(CC(=O)N2CCCC2)c2c(OC)cc(OC)c3ccc(=O)oc23)cc(OC)c1OC (stereo not drawn) the results were Pf apPOL inh -0.9 and mHTT CaM bind 14.3.
For CN1CCN(CCNC(=O)C2CCc3sc(C(=O)N4CCCCCC4)cc3C2)CC1 (stereo not drawn) the results were Pf apPOL inh -6.6 and mHTT CaM bind 1.8.
For O=C(c1ccc2ccccc2n1)N1CCn2cnnc2C1 the results were Pf apPOL inh -0.7 and mHTT CaM bind -0.6.
`C=CCSc1nnc2c(n1)OC(c1ccccc1OC)N(C(C)=O)c1ccccc1-2` (stereo not drawn) gave Pf apPOL inh -75.3 and mHTT CaM bind 19.0.
COc1ccc(C=Nc2ccc3ncccc3c2)cc1 was read as Pf apPOL inh -1.6 and mHTT CaM bind 31.0.
Screening COc1ccccc1N1CCN(C(=O)C2CCCCC2)CC1 returned Pf apPOL inh -3.3.
Screening CC1=C(C(N)=O)C(c2ccco2)C(C#N)=C(SCC(=O)Nc2ccc(C)c(Cl)c2)N1 (stereo not drawn) returned Pf apPOL inh -6.1 and mHTT CaM bind 44.0.
CC1=CC(=O)C=C(C)C1=NOC(=O)c1ccccc1Br was read as Pf apPOL inh -20.4 and mHTT CaM bind 90.0*.
Screening COc1cccc(-c2nc(C3CCN(C(=O)c4ccccc4)CC3)no2)c1 returned Pf apPOL inh -0.5 and mHTT CaM bind 12.8.
For Cc1ccccc1NCC(O)Cn1c(C)c(C)c2ccccc21 (stereo not drawn) the results were Pf apPOL inh 1.4 and mHTT CaM bind 96.0*.
COc1ccccc1C(=O)N1CCc2c(c(C(=O)NCc3ccc(F)cc3)nn2C)C1 was read as Pf apPOL inh -12.1 and mHTT CaM bind 71.3*.
`COc1ccc2c(c1)CC/C(=C\c1cccn1C)C2=O` gave Pf apPOL inh -6.9 and mHTT CaM bind 39.0.
